Results on 94 molecules are retold here after PubChem BioAssay AID504692 (The Scripps Research Institute Molecular Screening Center, 2011).

The campaign covered roughly 340,000 compounds. About 2,000 (0.59%) were called active. The sample holds actives, similar compounds and a random draw of the others, so the mix is not that of the screen. Unmarked numbers belong to inactive results. No stated cut-off is given here; in the data, active means activation mostly above about 9.5% (no sharp cut-off); inactive means mostly below about 7.6%.

5-hydroxytryptamine receptor 5A (Homo sapiens), sequence (P47898 whole entry, looked up): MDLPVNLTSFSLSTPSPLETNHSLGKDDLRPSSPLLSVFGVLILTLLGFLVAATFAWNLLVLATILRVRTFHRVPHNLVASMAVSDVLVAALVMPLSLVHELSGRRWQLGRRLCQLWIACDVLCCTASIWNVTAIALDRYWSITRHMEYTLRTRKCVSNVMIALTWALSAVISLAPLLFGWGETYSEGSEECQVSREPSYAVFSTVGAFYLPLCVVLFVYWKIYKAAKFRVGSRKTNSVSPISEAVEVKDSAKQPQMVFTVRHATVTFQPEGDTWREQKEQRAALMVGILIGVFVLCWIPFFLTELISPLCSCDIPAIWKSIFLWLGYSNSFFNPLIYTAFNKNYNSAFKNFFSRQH

This assay concerns the target 5-hydroxytryptamine receptor 5A (Homo sapiens) (UniProt P47898). In words: activation of human 5-HT5A receptor – cell-based, luminescence, full-deck HTS, counter-screen for OPRM1-OPRD1 heterodimer agonist project, primary screen (AID 504692).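 Further: 0% = cells with vehicle only and 100% = reference agonist.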 Conditions: HTR5A agonist assay, at 9.3 µM, active compounds read high.
For `Cc1ccc(C2CCN(C(=S)Nc3cccc(Cl)c3)C2)cc1` (centres undefined), the activation is 1.97%.

As for `COc1ccc(Cl)cc1NC(=O)CN(C)C(=O)c1cc(-c2cccs2)nn1-c1ccccc1`, the activation was -7.03%.

Consider `COc1cccc(NC(=O)CN(C)CC(=O)Nc2ccc3c(c2)CCC3)c1`, for which the activation was 7.9%.

Regarding `O=C(COC(=O)/C=C/c1ccc(S(=O)(=O)N2CCCCCC2)cc1)NCc1ccccc1Cl`, the activation is -5.05%.

On to `O=C(COC(=O)c1cc[n+]([O-])cc1)Nc1ccc(Cl)c(C(F)(F)F)c1`, for which the activation was 3.73%.

On to `CC1CC(C)CN(C(=O)C2CC(=O)N(c3ccc(F)cc3)C2)C1` (centres undefined), for which the activation was 5.22%.

As to `OCCC1CN(Cc2cccc(OC3CCCC3)c2)CCN1Cc1ccsc1` (centres undefined), the activation was 0.37%.

Consider `CC(C)CNS(=O)(=O)c1ccc(CCC(=O)NCc2ccc(Cl)cc2)cc1`, for which the activation is 0.62%.

In the case of `Cc1ccc(-c2noc(CCC(=O)Nc3ccccc3N3CCN(C)CC3)n2)cc1`, the activation is -1.14%.

Take `Nn1c(SCC(=O)Nc2nccs2)nnc1-c1ccco1`: the activation was 2.08%.

As for `Cc1cc(C)c2nc(N(CCN(C)C)C(=O)/C=C/c3cccs3)sc2c1`, the activation was 11.5% (active).

Turning to `CC(=O)Nc1ccc(S(=O)(=O)NC2Cc3ccccc3C2)cc1`, the activation was 4.91%.

Consider `Cc1ccc(SCCC(=O)Nc2cc(C)on2)cc1`, for which the activation is -4.61%.

Consider `Cc1ccc(C)c(Cn2nnc3c(=O)[nH]c(C(=O)Nc4ccc(F)cc4)nc32)c1`, for which the activation was -2.89%.

For `O=C(NCc1cccs1)c1cc(-c2ccccn2)nc2ccc(Br)cc12`, the activation is 12.8% (active).

In the case of `O=C(CN(C(=O)c1csnn1)c1cccc(F)c1)NCc1ccc(F)cc1`, the activation was -2.96%.

Turning to `COc1ccccc1CNS(=O)(=O)CC12CCC(CC1=O)C2(C)C` (centres undefined), the activation was -5.29%.

For the molecule `NC(=O)c1ncn([C@@H]2O[C@H](CNCc3cnc(N4CCOCC4)s3)[C@@H](O)[C@H]2O)n1`, the activation was -1.96%.

For `O=C(C(Cl)Cl)N1CCN(c2ccccn2)CC1`, the activation was -2.12%.

As to `COC(=O)c1sccc1NC(=O)CSc1ccccc1NS(=O)(=O)c1cc(Cl)ccc1Cl`, the activation was 8.27%.

For `Cn1c(=O)[nH]c(=O)c2c1nc(N(CCO)Cc1ccccc1)n2Cc1ccccc1Cl`, the activation is -3.62%.

As for `CCSc1nc(O)c(C(c2cccc(OC)c2)c2c(O)nc(SCC)[nH]c2=O)c(=O)[nH]1`, the activation was 6.11%.

As for `COc1ccc(Br)cc1S(=O)(=O)N1CCN=C1C`, the activation was 2.3%.

Regarding `CC[C@]12c3[nH]c4cc(CCC(=O)N(C)C)ccc4c3CCN1C(=O)[C@@H](CC(=O)NCc1ccco1)C[C@@H]2C(=O)N1CCN(C(=O)c2ccco2)CC1`, the activation was -2.65%.

In the case of `O=C1CCCC2=C1C(c1cccs1)n1nc(SCc3ccccc3)nc1N2` (centres undefined), the activation was 1.85%.

With `NC(=O)C1(N2CCCCC2)CCN(C2CC(=O)N(Cc3ccc(N4CCCC4=O)cc3)C2=O)CC1` (centres undefined), the activation was 1.47%.

Turning to `O=C(Nc1ccc2oc(-c3ccccc3F)nc2c1)c1ccco1`, the activation was 0.88%.

As for `CCOC(=O)c1c(-c2ccc(-c3ccccc3)cc2)csc1NC(=O)CCC(=O)O`, the activation is 9.5% (active).

As for `O=C(C1CCCO1)N1CCN(S(=O)(=O)c2ccc(Br)cc2)CC1` (centres undefined), the activation is 1.59%.

For the molecule `CCn1c2c(c3ccc(OC)cc31)CCCC2=O`, the activation is 2.01%.

On to `O=C(Nc1cccc(S(=O)(=O)N2CCCCC2)c1)c1cncc(Br)c1`, for which the activation was 0.4%.

For the molecule `O=C(CCc1nnc(Cc2ccc3c(c2)OCO3)o1)NCCc1ccccc1Cl`, the activation was 10.7% (active).

For `Cc1ccc(CNC(=O)[C@@H](NC(=O)Cc2ccccc2)C(C)C)cc1`, the activation is -1.89%.

With `Cc1cccc(N2Cc3ccccc3C2=NC(=O)c2ccc(Cl)nc2)c1`, the activation was 2.14%.

In the case of `CC1CCN(S(=O)(=O)c2ccc3c(ccn3CC(=O)O)c2)CC1`, the activation was 9.91% (active).

For `O=C1CCCN2N=C(SCC(=O)Nc3ccc(Br)cc3)SC2=N1`, the activation is -3.71%.

As to `CCCOc1ccc(C(=O)CCC(=O)OC(C)C(=O)Nc2ccc(NC(C)=O)cc2)cc1` (centres undefined), the activation was 2.99%.

On to `CC1(C)Cc2cccc(OCC(N)=O)c2O1`, for which the activation is -7.5%.

On to `CNS(=O)(=O)c1cccc(C(=O)OCCCC(=O)c2ccccc2)c1`, for which the activation is 2.3%.

For the molecule `COc1ccc(-c2nc(CS(=O)(=O)CC(=O)NCc3cccc(Br)c3)c(C)o2)cc1`, the activation was 4.07%.

Consider `Cc1cc(-c2ccc(C)c(S(=O)(=O)Nc3ccc(S(N)(=O)=O)cc3)c2)on1`, for which the activation is 1.19%.

On to `CCSc1nc2sc3c(c2c(=O)[nH]1)CC(C)(C)OC3`, for which the activation was 2.29%.

For `O=C(N[C@@H](Cc1ccccc1)C(=O)OCc1ccccc1)c1nc[nH]c1C(=O)NC1CCNCC1`, the activation is -1.94%.

Consider `Cc1c(Cl)c([N+](=O)[O-])nn1Cc1ccc(C(=O)N/N=C\c2cc(Cl)ccc2O)o1`, for which the activation is 13% (active).

Consider `COc1ccc(C2C(C(C)=O)=C(O)C(=O)N2CCc2c[nH]c3ccccc23)cc1` (centres undefined), for which the activation was 1.98%.

On to `CC(C)(C)C1C/C(=C/c2ccco2)C(=O)/C(=C/c2ccco2)C1` (centres undefined), for which the activation is 10.1% (active).

For `COc1ccc(/C=C(\C#N)c2c[nH]c3ccccc23)cc1`, the activation was 19.6% (active).

In the case of `COc1ccc(-n2nc3c(N4CCC(C(=O)NCc5ccccc5)CC4)nnc(C)c3c2C)cc1`, the activation was -1.31%.

Turning to `Cc1cc(C)cc(C(=O)NCC(=O)OCC(=O)N2CCCCC2)c1`, the activation was -2.45%.

Regarding `CCCCCN(C(=O)NC(=O)Nc1ccccc1OC)S(C)(=O)=O`, the activation is -1.57%.

As for `Cc1ccc(C(=O)Nc2ccc3c(c2)OCCO3)cc1S(=O)(=O)N1CCOCC1`, the activation is 0.67%.

As to `Cc1cc(C(C)(C)C)oc1C(=O)N(CC(=O)NC1CCCC1)Cc1ccc(Cl)cc1`, the activation was 2.84%.

Turning to `O=C(CC(Cc1ccccc1)C(=O)O)NCCc1ccc2c(c1)OCO2` (centres undefined), the activation is 0.52%.

Take `COc1ccc(C2CC(c3cccs3)=Nc3ccccc3S2)cc1OC` (centres undefined): the activation was 0.29%.

For `Cc1ccccc1CN1CCN(CC(=O)NCc2ccccn2)C1=O`, the activation is 16.8% (active).

As to `CC1CCN(CC(=O)Nc2nccs2)CC1`, the activation is -1.58%.

Take `Cc1ccc(C)c(N2CCN(S(=O)(=O)c3ccc4c(c3)oc(=O)n4C)CC2)c1`: the activation was 0.11%.

On to `Cc1ccc(S(=O)(=O)N(CC(=O)NCCSC2CCCCC2)c2ccccc2F)cc1`, for which the activation was 2.64%.

Take `O=C(NCCCN1CCCC1=O)c1ccc(S(=O)(=O)Nc2ccccc2)cc1`: the activation is -1.42%.

In the case of `O=C(CC1Nc2ccccc2NC1=O)Nc1ccccc1` (centres undefined), the activation is 17% (active).

Consider `COc1ccccc1CCNC(=O)c1cnccn1`, for which the activation was 2.02%.

In the case of `CCc1ccc(CNC(=O)C2CCN(c3nnc(C)c4c(C)n(-c5ccc(C)cc5)nc34)CC2)cc1`, the activation was 11.9% (active).

With `COc1ccc(C(=O)NCc2ccc(C)cc2)cc1S(=O)(=O)N1CCCC1`, the activation is 5.16%.

Turning to `COc1cccc(CCNC(=O)COc2cccc3c2OC(C)(C)C3)c1`, the activation is 10.4% (active).

For the molecule `COc1ccc(S(=O)(=O)N2CCN(CC(=O)N3c4ccccc4CC3C)CC2)cc1OC` (centres undefined), the activation was 22.4% (active).

Take `O=C(CCl)NNc1cccc(Cl)n1`: the activation was -8.59%.

For `CCc1nnc(NC(=O)c2cc(S(=O)(=O)N3CCCCC3)ccc2C)s1`, the activation is 3.55%.

For `Cc1ccc(C)c(N2CCN(S(=O)(=O)c3c(C)[nH]c(C)c3C(=O)N3CCCC3)CC2)c1`, the activation was 0.83%.

With `O=S(=O)(c1ccc(Sc2nnc3ccccn23)nc1)N1CCOCC1`, the activation was 2.94%.

Regarding `COc1cccc(OCc2nnc3n2N=C(c2ccccc2)C(CC(=O)O)S3)c1` (centres undefined), the activation is 1.48%.

As to `Fc1ccccc1OCCSc1nc2ccccc2o1`, the activation was 4.15%.

Turning to `Cc1noc(C)c1S(=O)(=O)Nc1cc(C(F)(F)F)ccc1N1CCOCC1`, the activation is -0.69%.

Turning to `CNC(=O)c1c(NC(NC(=O)c2ccco2)C(=O)c2ccc(Cl)cc2)sc2c1CCCC2` (centres undefined), the activation is -4.03%.

With `CCOc1ccc(NC(=O)c2nc(SCC)ncc2Cl)cc1`, the activation was 11.8% (active).

Consider `Cc1ccc(CCC(=O)Nc2ncc(Cc3cc(Cl)ccc3Cl)s2)o1`, for which the activation was 17.4% (active).

On to `C/C(=N\NC(=O)CSc1nc2ccccc2c(=O)n1-c1ccccc1C)c1cccs1`, for which the activation is 9.42%.

Consider `CN1c2ccc(C=O)c3c(C=O)ccc(c23)N(C)C1(C)C`, for which the activation is 20.2% (active).

As to `CCNS(=O)(=O)c1ccc(NC(=O)Nc2cccc(C(F)(F)F)c2)cc1`, the activation is 12.8% (active).

Turning to `CCc1ccc(C(=O)OCC(=O)Nc2cccc(S(=O)(=O)NC3=NCCCCC3)c2)cc1`, the activation is 7.2%.

Consider `CCNS(=O)(=O)c1ccc(NC(=O)c2cncc(Br)c2)cc1`, for which the activation was 0.87%.

In the case of `Cn1c(CN2CCOCC2)nc2cc(NC(=O)c3ccc(Cl)cc3)ccc21`, the activation was 9.89%.

On to `O=C(CCC(=O)c1cccs1)Nc1nc2ccccc2s1`, for which the activation was 6.03%.

On to `C/C(=N\NC(=O)CNc1cccc2ccccc12)c1ccc(Br)s1`, for which the activation was 46.5% (active).

`Cc1ccc(CN2C(=O)N/C(=C/c3cc(C)n(-c4ccccn4)c3C)C2=O)cc1`: the activation is 1.53%.

Regarding `CC(=O)N1CCN(S(=O)(=O)c2ccc(C)c([N+](=O)[O-])c2)C1C(C)C` (centres undefined), the activation is 0.82%.

Take `CN(c1ccccc1)S(=O)(=O)c1ccc(C(=O)N2CCN(c3ccccc3Cl)CC2)cc1`: the activation is 0.22%.

For `CCc1cccc(C)c1NS(=O)(=O)c1c(C)nc2sccn2c1=O`, the activation is 0.59%.

For the molecule `O=S(=O)(NCCCCCCNS(=O)(=O)c1c(F)cccc1F)c1ccc2c(c1)OCCO2`, the activation is 2.32%.

Regarding `CCCCNC(=O)CSc1nc2n[nH]c(C)c2c(=N)n1-c1cccc(Cl)c1C`, the activation is -2.98%.

In the case of `COC(=O)c1c(-c2ccsc2)oc2ccc(-c3cc(OC)c(OC)c(OC)c3)cc12`, the activation was 6.62%.

Turning to `c1cc(-c2nn[nH]n2)ccc1CN1CCCCC1`, the activation is 19.3% (active).

`Cc1cccc(N2CCN(C(C)C(=O)N3CCc4ccccc43)CC2)c1C` (centres undefined): the activation is 7.68%.

For `Cc1ccc(Cn2c(SCC(=O)N/N=C/c3ccccc3OCC(=O)O)nc3ccccc32)cc1`, the activation is 13.2% (active).

In the case of `Cc1ccc(S(=O)(=O)/N=C(/Nc2ccc3[nH]c(=O)[nH]c3c2)c2ccccc2)cc1`, the activation was 3.44%.
